# Laboratory results reported in PubChem BioAssay (NCI).
# Compounds without any hit were thinned out: in the full panel of roughly 83,000, 20% have a hit.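 Step 1: grow cells in 96-well plates. Step 2: add test compound at a single concentration. Step 3: incubate 48 h. Step 4: record percent growth.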 Unmarked numbers belong to inactive results. Active and inactive are the calls of the source.
# Test system: BT-549 breast
# Assay: NCI-60 one-dose screen, 48 h (100 = growth as untreated, 0 = no growth, -100 = all killed)
# Settings: 10 µM unless noted
# Experimental: Growth inhibition of the BT-549 human tumor cell line is measured as a screen for anti-cancer activity. Cells are grown in 96 well plates and exposed to the test compound for 48 hours. Compounds are tested at a single concentration, which is 10^-5 M for most compounds. The reported endpoint is percent growth (GI% or GIPRCNT), where numbers from 0 - 100% represent growth inhibition, and numbers from -100% - 0 represent cell death. For example, a value of 40 represents 60% growth inhibition. A value of 0 means no net growth occurred over the course of the experiment. A value of -40 indicates 40% of cells at the beginning of the experiment died by the end of the experiment. A value of -100 means all cells are dead at the end of the experiment.
# NCI-60 Human Tumor Cell Lines Screen was performed using the standard one-dose NCI protocol, which is described in more detail at https://dtp.cancer.gov/discovery_development/nci-60/default.htm.
# Compounds with GIPRCNT values below 10 were considered active. Activity score was based on GIPRCNT using the following formula: […]
# Score is 0 for GIPRCNT values of 100 or above, 50 for GIPRCNT values of 0, and 100 for GIPRCNT values of -100.
row,SMILES,growth
1,CC(=O)C1=C(O)C=C2Oc3c(C(=O)/C=C/c4cc(Cl)cc(Cl)c4)c(O)c(C)c(O)c3[C@]2(C)C1=O,-19.9% (active)
2,Oc1c(Cl)cc(Cl)cc1CNc1nccnn1,105%
3,O=C(O)c1c([N+](=O)[O-])cnc2ccccc12,96.7%
4,O=C(Nc1ccc(Oc2ccc(F)cc2)c(Cl)c1)c1cccnc1,92.5%
5,CC(=O)OC1Oc2cc(C)c(C)cc2-c2oc(=O)c(-c3cc4ccc(N(C)C)cc4oc3=O)cc21 (stereo not given),59.3%
6,COc1cc(NC(N)=NCC(C)(C)COc2ccc(C(F)(F)F)cc2)cnc1C#N,75.4%
7,Nc1c(C(=O)Nc2cccc3c2OCCO3)sc2nc3c(cc12)C(=O)CCC3,62.7%
8,CCCCCCCCCCCCCC(=O)C(C)N (stereo not given),66.9%
9,COc1ccc(-c2c3c(nc4n[nH]c(-c5ccc(Cl)cc5)c24)-c2ccccc2C(=O)C3=O)cc1,20.5%
10,C[C@@]1(N2C(=O)OC[C@@H]2c2ccccc2)C(=O)N([C@H](CC(=O)N2CCC(N3CCCCC3)CC2)C(=O)NCc2cccc(C(F)(F)F)c2)[C@@H]1/C=C/c1ccccc1,78.1%
11,C=C1CC2(OC1=O)C(=O)N(CCCCCCCN1C(=O)C3(CC(=C)C(=O)O3)c3ccccc31)c1ccccc12 (stereo not given),35.2%
12,CCCCCn1cnc2c(=S)nc[nH]c21,129%
13,CCN(CC)CCC(=O)c1ccc(OC)c2ccccc12,79.6%
14,C/C=C/C(N)=O,99.7%
15,CCOC(=O)c1cnc2ccc(OC)cc2c1Nc1cccc(S(=O)(=O)NC)c1,80.1%
16,COc1ccc(-n2cc(-c3ccccc3)c3c(SCC(=O)N/N=C/c4ccc([N+](=O)[O-])cc4)ncnc32)cc1,97.8%
17,CS(=O)(CCCCN=C=S)=NC(=O)c1c(F)c(F)c(F)c(F)c1F (stereo not given),97.1%
18,CC1CN(Cc2ccco2)C(=S)N(c2ccccc2)C1=O (stereo not given),94.6%
19,CC1=C(NCCN2CCCC2)C(=O)c2c(OCc3cccc(Cl)c3)cccc2C1=O,14.5%
20,Cc1cc(N/N=C/c2nc(-c3ccc(Cl)cc3)oc2C)c2cc(Cl)ccc2n1,91.2%

row,SMILES,growth
1,Oc1ccc2c(=S)cc(-c3ccc(Br)cc3)oc2c1O,44.6%
2,N#Cc1c(N)nc(N)nc1Nc1ccc(Br)cc1,86.2%
3,COc1ccc(S(=O)(=O)NCCCNc2nccc(-c3c(-c4cccc(N)c4)nc4sccn34)n2)cc1,102%
4,CSc1nc2sc3c(c2c(=O)n1-c1ccc(C(C)C)cc1)CCC(=O)C3,3.97% (active)
5,Cc1ccc(C2CC3c4ccccc4C2C2CCCCN32)cc1 (stereo not given),57.4%
6,c1ccc(-c2nc(N3CCOCC3)c3c4c(sc3n2)CCCCC4)nc1,62.8%
7,COc1ccccc1N1CCN(CCn2c(=O)c3c(c4ccccc4n3C)n(C)c2=O)CC1,99.3%
8,O=[N+]([O-])c1cccc(-c2nc3sccn3c2-c2ccnc(NCCCNS(=O)(=O)c3ccc(Br)cc3)n2)c1,38%
9,Nc1cc2ccncc2c2ccccc12,70.5%
10,COc1ccc(/C=N\NC(=O)c2ccncc2)cc1O,98.1%
11,Nc1nc(SCc2ccccc2)c2ncn(C3CCCC3)c2n1,116%
12,CN1CCN(Cc2ccc(NC(=O)c3[nH]ncc3Nc3ncnc4sccc34)cc2)CC1,-5.78% (active)
13,O=C1O[C@H]([C@H](O)CO)C(O)=C1O,93.1%
14,Oc1ccccc1/C=N/Nc1ccc2ccccc2n1,66.8%
15,COC(=O)C12C3C(=O)N(c4ccc(OC)cc4)C(=O)C3C(c3cn(-c4ccccc4)nc3C)N1[C@H](c1cn(-c3ccccc3)nc1C)[C@@H]1C(=O)N(c3ccc(OC)cc3)C(=O)[C@@H]12 (stereo not given in full),113%
16,COc1cc(C2CC(=O)c3c(C)nn(-c4nc5ccccc5[nH]4)c3C2)cc(OC)c1OC (stereo not given),77.7%
17,COc1ccc(-c2cc(-c3cccnc3)nc3sc4c(=O)n(-c5ccc(C)cc5)nnc4c23)cc1OC,103%
18,COc1cccc(/C=C\C(=O)c2ccccc2)c1,97.4%
19,C=C1C(=O)O[C@H]2[C@H]1CC/C(Cn1cc(Cc3c[nH]c4ccccc34)nn1)=C\CC[C@@]1(C)O[C@@H]21,44.2%
20,NC1=CSC2=N/C(=C\c3ccc(Cl)cc3)C(=O)N12,75.3%
